Data from PubChem BioAssay AID1159580 (chemical genetic matrix, 2015).
Values joined by “and” are separate entries in the source; they are usually repeats but may differ in a detail not shown here. Equal entries are not always repeated. Screen size: about 5,500 compounds; about 2,000 (36%) were called active. Roughly 18% stayed inconclusive and do not appear here. No stated cut-off is given here; in the data, active means normalized growth mostly below about 0.91 (no sharp cut-off); inconclusive means no clear call, values can overlap the other calls; inactive means mostly above about 0.92. The list shows a part of the results.

Assay: chemical genetic growth profiling, strain panel (AID 1159580);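 further: tested at 20 µM; growth read once vehicle control cultures reached saturation at 30 °C; 1 = growth at the plate median or of vehicle wells; lower values mean less growth of the strain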
Settings: S. cerevisiae deletion strains, growth OD

Measured: normalized growth

O=C(O)COc1cc(Cl)c(Cl)cc1Cl
inactive: locus YAL013W, strain DEP1, active compounds read low 1 | locus YAL021C, strain ccr4, active compounds read low 0.984 | locus YAL026C, strain drs2, active compounds read low 1 | locus YAL030W, strain snc1, active compounds read low 1.01 | locus YBL061C, strain skt5, active compounds read low 1 | locus YBR009C, strain hhf1, active compounds read low 1 | locus YBR021W, strain FUR4, active compounds read low 1.01 | locus YBR023C, strain chs3, active compounds read low 1 | locus YBR171W, strain sec66, active compounds read low 0.998 | locus YBR229C, strain ROT2, active compounds read low 1.01 | locus YBR231C, strain swc5, active compounds read low 1 | locus YBR279W, strain paf1, active compounds read low 1 | locus YCL011C, strain gbp2, active compounds read low 1 | locus YCL016C, strain dcc1, active compounds read low 0.988 | locus YCL029C, strain bik1, active compounds read low 1.02 | locus YCL061C, strain MRC1, active compounds read low 1 | locus YCL069W, strain vba3, active compounds read low 0.993 | locus YCR088W, strain abp1, active compounds read low 1 | locus YDL005C, strain med2, active compounds read low 0.995 | locus YDL035C, strain GPR1, active compounds read low 1.02 | locus YDL040C, strain nat1, active compounds read low 0.994 | locus YDL074C, strain BRE1, active compounds read low 1.01 | locus YDL101C, strain DUN1, active compounds read low 0.982 | locus YDL134C, strain PPH21, active compounds read low 1.01 | locus YDL185W, strain tfp1, active compounds read low 1.03 | locus YDL192W, strain arf1, active compounds read low 1.02 | locus YDR001C, strain nth1, active compounds read low 1.01 | locus YDR069C, strain doa4, active compounds read low 0.994 | locus YDR101C, strain arx1, active compounds read low 1.02 | locus YDR137W, strain rgp1, active compounds read low 1.05 | locus YDR150W, strain NUM1, active compounds read low 1 | locus YDR159W, strain sac3, active compounds read low 0.999 | locus YDR162C, strain NBP2, active compounds read low 1 | locus YDR195W, strain ref2 0.952 | locus YDR297W, strain sur2, active compounds read low 1 | locus YDR318W, strain mcm21, active compounds read low 1.02 | locus YDR334W, strain swr1, active compounds read low 0.998 | locus YDR335W, strain msn5, active compounds read low 0.994 | locus YDR388W, active compounds read low 1.02 | locus YDR392W, strain spt3, active compounds read low 1.01 | locus YDR502C, strain sam2, active compounds read low 1.01 | locus YEL003W, strain gim4, active compounds read low 1.02 | locus YEL037C, strain rad23, active compounds read low 1.01 | locus YEL061C, strain CIN8 (second series), active compounds read low 0.999 | locus YEL061C, strain CIN8, active compounds read low 1 | locus YER015W, strain faa2, active compounds read low 1 | locus YER016W, strain bim1, active compounds read low 1 | locus YER110C, active compounds read low 1.02 | locus YER111C, strain swi4, active compounds read low 0.993 | locus YER155C, strain BEM2 (second series), active compounds read low 0.989 | locus YER155C, strain BEM2, active compounds read low 1.01 | locus YER167W, strain BCK2, active compounds read low 1.02 | locus YFR010W, strain ubp6, active compounds read low 1 | locus YGL078C, strain dbp3, active compounds read low 1.02 | locus YGL086W, strain mad1, active compounds read low 1.01 | locus YGL167C, strain pmr1, active compounds read low 1 | locus YGL173C, strain kem1, active compounds read low 0.994 | locus YGL227W, strain vid30, active compounds read low 1 | locus YGL240W, strain doc1, active compounds read low 0.999 | locus YGL248W, strain PDE1, active compounds read low 1.02 | locus YGL253W, strain hxk2, active compounds read low 0.995 | locus YGR078C, strain PAC10, active compounds read low 1.02 | locus YGR135W, strain pre9, active compounds read low 1.03 | locus YGR229C, strain SMI1, active compounds read low 1.02 | locus YGR252W, strain gcn5, active compounds read low 1.04 | locus YHR013C, strain ard1, active compounds read low 0.997 | locus YHR027C, strain rpn1, active compounds read low 0.998 | locus YHR030C, strain SLT2, active compounds read low 1.01 | locus YHR079C, strain IRE1 (second series), active compounds read low 1.02 | locus YHR079C, strain IRE1, active compounds read low 1.02 | locus YHR094C, strain hxt1, active compounds read low 1.02 | locus YHR129C, strain ARP1, active compounds read low 1.01 | locus YHR142W, strain chs7, active compounds read low 1 | locus YHR200W, strain rpn10, active compounds read low 1.01 | locus YIL066C, strain RNR3, active compounds read low 1.03 | locus YIL073C, strain SPO22, active compounds read low 1.09 | locus YIL125W, strain kgd1, active compounds read low 1.02 | locus YIR030C, strain dcg1, active compounds read low 1.02 | locus YJL092W, strain hpr5, active compounds read low 0.999 | locus YJL095W, strain BCK1 (second series), active compounds read low 0.994 | locus YJL095W, strain BCK1, active compounds read low 1.02 and 1.03 | locus YJL115W, strain asf1, active compounds read low 0.991 | locus YJL129C, strain trk1, active compounds read low 0.998 | locus YJL134W, strain LCB3, active compounds read low 1.01 | locus YJL154C, strain vps35, active compounds read low 0.998 | locus YJL164C, strain tpk1, active compounds read low 1.01 | locus YJL166W, strain qcr8, active compounds read low 1.01 | locus YJL168C, strain set2, active compounds read low 1.02 | locus YJL187C, strain SWE1 (second series), active compounds read low 1.01 | locus YJL187C, strain SWE1, active compounds read low 1 | locus YJR043C, strain POL32, active compounds read low 1.01 | locus YJR066W, strain TOR1, active compounds read low 0.94
